Compounds without any hit were thinned out: in the full panel of roughly 83,000, 20% have a hit.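 The endpoint reported here, percent growth, reads 100 for growth as untreated, 0 for no net growth and -100 for all cells dead.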 A number with no mark means an inactive call. Calls of active or inactive are those of the source. The calls were made as follows: active = growth percent below 10; inactive = the rest.

This assay deals with MCF7 breast. In words: NCI-60 one-dose screen, 48 h (100 = growth as untreated, 0 = no growth, -100 = all killed). The following applies: 10 µM unless noted.
On to `Fc1ccc(C2CC(c3cccc(Nc4ccncc4)c3)=NN2c2ccc(Cl)cc2)cc1` (centres undefined), for which the growth was 6.6% (active).

Turning to `O=C1Nc2cc(-c3ccncc3)ccc2/C1=C/c1ccc[nH]1`, the growth was 21%.

On to `CC1=CC2(C)/C=C(C)/C=C\CC(O)/C=C3/C=CC(=C4C(=O)OC2(CC1C)C4=O)OC3` (centres undefined), for which the growth is -21.9% (active).

Turning to `COc1ccc(C(=O)/C=C/c2cn(Cc3ccc(Cl)cc3)c3ccccc23)cc1`, the growth is 52.6%.

Turning to `CC(C)(C#N)N1CCN(c2ccccc2Cl)CC1`, the growth is 106%.

With `CN1CCN(c2cc(F)c(NC3=C(Cl)C(=O)c4ncccc4C3=O)c(F)c2)CC1`, the growth was -58.2% (active).

As for `CC(=O)[C@@H]1CC[C@]2(C(=O)n3ccnc3)CC[C@]3(C)[C@H](CC[C@@H]4[C@@]5(C)Cc6c([nH]c7ccccc67)C(C)(C)[C@@H]5CC[C@]43C)[C@@H]12`, the growth is 71.9%.

For the molecule `CC(C)CCSc1nc(NNC(N)=O)c(C#N)c(-c2ccccc2)n1`, the growth is 103%.

Turning to `Nc1c(Cl)cc([N+](=O)[O-])cc1Br`, the growth was 99.9%.

In the case of `CC1(C)CN(c2cnc(C(=O)Nc3cc(F)cc4cccnc34)cn2)CCN1`, the growth was 9.21% (active).

As for `O=C(CNCCO)Nc1ccc2ncnc(Nc3ccc(OCc4cccc(F)c4)c(Cl)c3)c2c1`, the growth is 82.5%.

As to `N#Cc1c(Nc2ccccc2)nn2cc(-c3nc4ccccc4s3)c(N)nc12`, the growth was 63.3%.

For the molecule `COc1ccc(C(O)c2cc3c(N)c(C(=O)Nc4ccccc4)sc3nc2C)cc1` (centres undefined), the growth is 13.4%.

For the molecule `Cc1cc(NC(=O)c2cnc(N3CCN(CCOCCOCCOCCOCCC(=O)N[C@H](C(=O)N4C[C@H](O)C[C@H]4C(=O)N[C@@H](C)c4ccc(-c5scnc5C)cc4)C(C)(C)C)CC3)cn2)c2ncccc2c1`, the growth is 4.01% (active).

Regarding `NC(=O)CN1CCN(c2ccccc2Cl)CC1`, the growth is 102%.

Consider `c1ccc(-c2nn(-c3ccccc3)[n+](-c3ccccc3-c3ccccc3)n2)cc1`, for which the growth was 8.29% (active).

Consider `O=C(N/N=C/c1cccnc1)c1ccccc1Nc1cccc(C(F)(F)F)c1`, for which the growth was 91.8%.

In the case of `O=C(Nc1cccc(C2=NCCN2)c1)c1ccc(OCCCOc2ccc(C(=O)Nc3cccc(C4=NCCN4)c3)cc2)cc1`, the growth is 0.803% (active).

As to `O=S(=O)(NCCCNc1nccc(-c2c(-c3ccc(F)c(O)c3)nc3sccn23)n1)c1ccc(F)cc1`, the growth is 4.13% (active).

As to `CCc1c(Nc2ccc(C)cc2)nc(N)[nH]c1=O`, the growth was 93.7%.

Turning to `O=C(Nc1ccc2ncnc(Nc3ccc(Oc4cccc(F)c4)c(Cl)c3)c2c1)c1ccc(CN2CCOCC2)cc1`, the growth is 10.5%.

As for `Cc1ccc(Nc2cc(=S)nc(N)[nH]2)cc1C`, the growth is 88.5%.

For the molecule `COc1ccc(Nn2c(SCC(=O)Nc3nc(-c4ccc(Cl)cc4)cs3)nc(C)c2C)cc1`, the growth is 20.8%.

In the case of `CC(O)(CO)c1ccccc1` (centres undefined), the growth is 98.7%.

(Values after PubChem BioAssay (NCI).)
